HTT aggregate: qHTS Multiplex Assay to Identify Dual Action Probes in a Cell Model of Huntington: Aggregate Formation (GFP) | PC12 HttQ103-GFP aggregates, Acumen cytometry, 40 h | Potency, µM (highest dose often 46.1 µM), for the others: at the highest dose activity change, negative = inhibition, most hits filed as inhibitors | actives 1.1% (n = 220,000) | AID 1688, 2009; active means well fitted curve in the direction sought with a large enough effect; inconclusive means small, poorly fitted or top-dose-only effect, or another doubt; inactive means no such curve, though single readings can be large; an effect the other way counts as inactive or inconclusive; further: potency means the concentration at half of the fitted maximal effect; on the % scale 0 is the no-effect control and ±100 the full control effect; nearly all actives have a fitted effect of over 60% in size
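Multiplexed with ATP-based cell death, this channel scores GFP aggregates in PC12 cells expressing inducible HTTex1-Q103-GFP. Induction used 100 nM tebufenozide; compounds were tested in concentration series.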
ALDH1A1 inh: qHTS Assay for Inhibitors of Aldehyde Dehydrogenase 1 (ALDH1A1); Purified ALDH1A1, NADH fluorescence, propionaldehyde substrate; Potency, µM (titrated, usually from 75.3 µM), without a hit: at the top dose activity, negative = inhibition, usual class: inhibitors; actives 7.3% (n = 220,000);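 further: potency means the concentration at half of the fitted maximal effect; plate controls were no enzyme wells and a reference inhibitor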
KDM4E inh: qHTS Assay for Inhibitors of Human Jumonji Domain Containing 2E (JMJD2E); actives 1.6% (n = 230,000); Potency, µM (doses to about 57.1 µM), inactives show at the top dose activity change, negative = inhibition, most hits filed as inhibitors; Lysine-specific demethylase 4E (Homo sapiens), B2RXH2; JMJD2E catalytic domain, FDH-coupled NADH fluorescence (FDH is formaldehyde dehydrogenase);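 further: potency means the concentration at half of the fitted maximal effect; 0% = wells with enzyme and -100% = buffer wells without enzyme; nearly all actives have a fitted effect of over 50% in size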
Target sequence (B2RXH2 1-337 limits assumed): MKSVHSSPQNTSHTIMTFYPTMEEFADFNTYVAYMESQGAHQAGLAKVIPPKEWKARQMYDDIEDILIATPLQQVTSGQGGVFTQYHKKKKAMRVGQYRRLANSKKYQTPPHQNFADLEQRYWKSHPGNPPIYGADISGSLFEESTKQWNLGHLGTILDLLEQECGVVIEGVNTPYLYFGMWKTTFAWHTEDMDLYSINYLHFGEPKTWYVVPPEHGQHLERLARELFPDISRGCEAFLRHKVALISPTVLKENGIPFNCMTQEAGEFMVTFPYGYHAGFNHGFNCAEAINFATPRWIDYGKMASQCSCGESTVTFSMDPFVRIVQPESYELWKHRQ
HPGD block: qHTS Assay for Inhibitors of HPGD (15-Hydroxyprostaglandin Dehydrogenase) | actives 4.3% (n = 150,000) | AID 894, 2007 | purified HPGD, NADH fluorescence kinetic, PGE2 substrate | Potency, µM, without a hit: at the highest dose activity change, negative = inhibition, hits mostly inhibitors; further: potency means the concentration at half of the fitted maximal effect; on the % scale 0 is the no-effect control and ±100 the full control effect
Target sequence (P15428 whole entry, looked up): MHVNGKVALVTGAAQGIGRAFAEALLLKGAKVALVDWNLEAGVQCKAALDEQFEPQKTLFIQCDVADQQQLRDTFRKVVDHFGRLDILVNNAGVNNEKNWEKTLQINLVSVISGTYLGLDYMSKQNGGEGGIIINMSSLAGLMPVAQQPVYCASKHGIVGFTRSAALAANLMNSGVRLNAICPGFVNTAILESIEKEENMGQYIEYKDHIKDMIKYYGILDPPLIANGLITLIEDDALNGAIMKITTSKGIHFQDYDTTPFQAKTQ
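NADH formation kinetics: reaction with 30 uM PGE2 and 1 mM NAD+ (final), 20 nM enzyme, Tris-HCl pH 8 with Tween 20, after 15 min compound preincubation at room temperature. Fluorescence change, last versus first of five reads.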
CBFb-RUNX1 inh: qHTS Assay for Compounds Blocking the Interaction Between CBF-beta and RUNX1 for the Treatment of Acute Myeloid Leukemia. Runt-related transcription factor 1 (Homo sapiens) + Core-binding factor subunit beta …. AlphaScreen CBFb-His/RUNX1-biotin binding, biochemical. Potency, µM (titrated, usually from 59.8 µM), inactives show at the top dose activity, negative = inhibition, most hits filed as inhibitors. 230,000 tested, under 10 active. AID 1477, 2009; active means well fitted curve in the direction sought with a large enough effect; inconclusive means small, poorly fitted or top-dose-only effect, or another doubt; inactive means no such curve, though single readings can be large; an effect the other way counts as inactive or inconclusive; further: % of control where 0% means no effect
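CBF-beta (His) and RUNX1 (biotin), 30 nM each; 20 min preassociation; + compound, 15 min; + beads 50 ng each (Ni, streptavidin), 90 min; RT; AlphaScreen read.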
HTT ATP protect: qHTS Multiplex Assay to Identify Dual Action Probes in a Cell Model of Huntington: Cytoprotection (ATP) | actives 0.14% (n = 230,000) | Potency, µM (titrated, usually from 56.4 µM), for the others: cytoprotection (ATP increase), usual class: activators | PC12 HTT-Q103 induced, cytoprotection, ATP luminescence, 40 h; active means well fitted curve in the direction sought with a large enough effect; inconclusive means small, poorly fitted or top-dose-only effect, or another doubt; inactive means no such curve, though single readings can be large; an effect the other way counts as inactive or inconclusive; further: potency means the concentration at half of the fitted maximal effect; % of control where 0% means no effect; nearly all actives have a fitted effect of over 45% in size
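Compounds were screened for protection of PC12 cells against cell death after tebufenozide induction (100 nM final) of mutant Huntingtin exon 1 (Q103) fused to GFP.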
The depositor's hits bear a star; ? = inconclusive; / = no result shown; [ ] = dose if it differs, or a comment. Rows were chosen to be rich in hits. Some 9.8% of all compounds tested hit in one or more screens of this group. Unless noted, the call rests on the fitted dose curve; in most records, active means well fitted inhibition curve with a large enough effect (not every such curve was filed as active); inconclusive means small, poorly fitted or top-dose-only effect, or another doubt; inactive means no such curve, though single readings can be large or run the other way.

SMILES	HTT aggregate	ALDH1A1 inh	KDM4E inh	HPGD block	CBFb-RUNX1 inh	HTT ATP protect
CCOCCCNC(=O)CNC(=S)N(Cc1ccccc1F)C1CCCCC1	-1%	14µM*	2%	-12%	1%	-2%
O=P(O)(O)OC[C@H]1O[C@](O)(COP(=O)(O)O)[C@@H](O)[C@@H]1O	8%	/	/	/	/	?
CCN(CC)c1ccc(NC(=O)c2ccco2)cc1	-8%	-4%	5%	-16%	-2%	-70%
C=CCOc1cccc(C2c3c(oc4ccc(F)cc4c3=O)C(=O)N2CCCN2CCOCC2)c1 (stereo not given)	-15%[9.22 µM]	/	-8%	/	4%	-11%
CCOC(=O)C1=C(C)NC(=S)NC1c1ccc(-c2cccc(Cl)c2C)o1 (stereo not given)	-17%	0.89µM*	-2%	-11%	-3%	-8%
CC1Cc2ccccc2N1S(=O)(=O)c1cnc[nH]1 (stereo not given)	-11%	9%	-8%	-8%	-4%	-6%
CCC1(C(=O)OC)NC(c2ccco2)C2C(=O)N(c3ccccc3)C(=O)C21 (stereo not given)	-2%	?	-13%	-5%	-4%	-1%
N#CC(=C1CCCC1)c1nc(-c2ccccc2O)cs1	6%	25µM*	-23%	?	-8%	-73%[10 µM]
CC1(C)Cc2nc(-c3ccccc3)nc(NNC(=O)c3ccco3)c2CO1	-7%[9.22 µM]	/	0%	/	?	-5%[10 µM]
COc1ccc(C2c3ccsc3CCN2C(=O)C(C)(C)C)cc1 (stereo not given)	-14%[9.22 µM]	4%	7%	/	9%	10%[10 µM]
Cc1ccc(NC(=S)NC(=O)c2ccccc2)cc1NC(=S)NC(=O)c1ccccc1	-7%[9.22 µM]	3.5µM*	-14%	/	-16%	-7%[10 µM]
FB(F)F	/	1%	/	5%	1%[21.7 µM]	-6%
CCOC(=O)C1C(=O)NC(c2ccccc2)=NC1c1ccc(Cl)cc1 (stereo not given)	4%	?	4%	-15%	11%	17%[10 µM]
COc1ccc(C(=O)Nc2ccc(S(=O)(=O)Nc3cc(C)nc(C)n3)cc2)cc1OC	10%[9.22 µM]	10µM*	5%	/	-1%	16%[10 µM]
Cn1c(SCC(=O)N2CCN(c3ccccc3)CC2)nnc1-c1c[nH]c2ccccc12	-5%	15%	4%	-7%	-2%	-18%
O=C(c1cnc2n(c1=O)CCS2)N1CCCc2ccccc21	-6%	-3%	-5%	-11%	-1%	10%[10 µM]
CC[n+]1c(/C=C/N(C)c2ccccc2)oc2ccc(Cl)cc21	5%	1%	-4%	?	-14%	-7%[10 µM]
COc1ccc(C(=O)NCc2nnc(SCC(=O)NO)n2Cc2ccccc2)cc1	-3%	5%	-22%	/	7%	?
CN1C(=O)NC(c2ccccc2)(C(F)(F)F)S/C1=C(/C#N)c1nnc(N2CCOCC2)n1-c1ccccc1 (stereo not given)	?	-7%	-2%	-1%	0%	16%[1.9 µM]
Oc1ccc(N=C/C=C/c2cccc(Br)c2)cc1-c1nc2ccccc2s1	-9%	?	25µM*	-24%	?	-2%[10 µM]
Cc1cc(C(=O)CSc2nnc(C3COc4ccccc4O3)n2C)c(C)n1-c1ccc(F)cc1 (stereo not given)	?	?	-8%	28µM*	?	-13%[10 µM]
COc1ccccc1CNC(=O)c1cn(C)c2ccc(S(=O)(=O)N3CCCCC3)cc2c1=O	5%	12%	1%	/	13%	-28%
CCOC(=O)c1cc(C(=O)c2cc(Br)ccc2O)coc1=N	2%	5%	-8%	/	2%	-43%
Cc1nn(-c2ccccc2)c(N)c1Sc1ccc([N+](=O)[O-])cc1	-4%	1.4µM*	-4%	20µM*	-6%	33%[10 µM]
CC(=O)c1cc(NC(=O)c2ccc(C)cc2)c(=O)oc1C	?	22µM*	?	/	-18%	-113%
SMILES	HTT aggregate	ALDH1A1 inh	KDM4E inh	HPGD block	CBFb-RUNX1 inh	HTT ATP protect
Cc1ccc(-c2csc(NC(=O)Cc3ccc(F)cc3)n2)o1	-2%	3.5µM*	-7%	/	-12%	-29%
CCN1C(=O)/C(=C/c2ccc(N3CCCC3)cc2)NC1=S	-13%	13µM*	-2%	-18%	?	39%[10 µM]
Cc1ccc(-c2nc(N3CCOCC3)sc2C(=O)N2CCOCC2)cc1	-5%	20µM*	6%	-7%	-3%	/
CC(C)OC(=O)c1cccc(C(=O)Nc2cccc(NC(=O)c3cccc(C(=O)OC(C)C)n3)n2)n1	1%	?	7%	/	9%	-28%
CCCCCc1ccc(OCCOCCn2c[n+](C)c3ccccc32)c(CCCCC)c1	11µM*	?	-1%	/	3%	-85%
O=C(Cc1cccs1)N/N=C/C=C\c1ccco1	?	25µM*	?	-20%	?	3%[10 µM]
O=C(NN=C1CCCCCCC1)c1ccc2ccccc2n1	14%	1.6µM*	258%	/	5%	-11%[10 µM]
CN1CCN(Cc2nc3ccccc3c(=O)n2Cc2nc(-c3ccc([N+](=O)[O-])cc3)cs2)CC1	?	13µM*	-4%	/	-6%	-43%[10 µM]
CC(=O)N1CCN(c2ccccc2NC(=O)c2ccc(-c3cccc([N+](=O)[O-])c3)o2)CC1	6%	14µM*	-12%	/	-9%	-49%
Cc1ccc(CSCCNS(=O)(=O)c2ccc(C)cc2)cc1	16%	10µM*	5%	-8%	7%	32%[10 µM]
Cc1[nH]nc2c1C(c1ccco1)C(C#N)=C(N)O2 (stereo not given)	8%	2%	-2%	/	11%	1%
O=C(O)CCC(O)=C1S(=O)(=O)OCCOS1(=O)=O	/	8%[13.5 µM]	/	-5%	/	3%[10 µM]
